D1 PAM: potentiators of human D1 dopamine receptor | 0.036% of 360,000 active | P21728 | HEK293 TREx D1 cells, calcium flux, dopamine EC20 potentiation | potentiation, % at 10 µM; in the data active means potentiation above about 30%
D1 antagonist: blocks dopamine activation of the human D1 receptor | 3.2% of 360,000 active | HEK293 TREx D1 cells, calcium flux, dopamine EC80; stronger effect = lower value | P21728 | activity change, negative = inhibition, % at 10 µM; in the data active means activity change below about -30%
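Antagonism measured as reduced calcium response to an EC80 dopamine addition following 180 s compound pre-read; cells were inducible HEK293 Trex D1 plated overnight at 30 C, read kinetically at 1 cycle/sec.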
D1 agonist: agonists of human D1 dopamine receptor; 1% of 360,000 active; HEK293 T-REx D1 cells, calcium flux, agonist mode; P21728; activation, % at 2 µM
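Inducible HEK293 T-REx D1 cells, force-coupled to calcium signalling, were plated at 4000 cells/well with tetracycline and held overnight at 30 C. After no-wash calcium dye loading, compound-evoked calcium rise over 180 s flagged agonists.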
TRHR ag: agonists of human TRH receptor. P34981. TRHR cells, calcium flux fluo-8, FDSS agonist mode. activation, % at 2 µM. 0.18% of 360,000 active
Target sequence (P34981 whole entry, looked up): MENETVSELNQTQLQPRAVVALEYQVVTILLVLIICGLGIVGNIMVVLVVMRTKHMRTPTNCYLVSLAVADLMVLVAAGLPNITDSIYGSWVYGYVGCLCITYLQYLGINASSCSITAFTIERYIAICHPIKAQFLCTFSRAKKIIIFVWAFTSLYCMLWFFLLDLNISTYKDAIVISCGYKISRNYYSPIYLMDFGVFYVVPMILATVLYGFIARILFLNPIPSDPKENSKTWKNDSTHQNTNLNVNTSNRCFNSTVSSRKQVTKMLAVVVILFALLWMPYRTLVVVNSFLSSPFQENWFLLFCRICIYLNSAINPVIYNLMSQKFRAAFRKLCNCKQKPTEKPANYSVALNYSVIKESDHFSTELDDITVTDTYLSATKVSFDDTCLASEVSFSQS
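In this calcium-flux screen, cells bearing human TRHR are dye-loaded with fluo-8, baselined for 10 cycles, then exposed to library compounds; positive kinetic calcium responses during the agonist phase mark hits, with TRH as control.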
TRHR PAM: TRH receptor (human) allosteric enhancement; P34981; enhancement, % at 2 µM; TRHR cells, fluo-8 calcium fluorescence, EC20 TRH enhancement; 0.66% of 360,000 active; in the data active means enhancement above about 30%
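Enhancer read-out: after compound pinning and an initial kinetic agonist-mode read, an EC20 of TRH (10 nM final) was injected and fluo-8 calcium signal (Ex 480/Em 530) followed at 1 s/cycle for 100 cycles in TRHR-expressing cells.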
A number is an active result; - = inactive; ! = not active in a repeat. The list is not random: actives were taken first. Their share in the collection is about 4.7%. Unless noted, no stated cut-off is given here; in the data, active means activation above about 30%; inactive means the rest.

SMILES	D1 PAM	D1 antagonist	D1 agonist	TRHR ag	TRHR PAM
COc1cccc(N2CCN(c3nc4ccc(C(=O)c5ccccc5)cc4n4c(C)nnc34)CC2)c1	-	-	-	-	-
COc1cccc(CSc2nc3ccncc3n2CC(=O)Nc2ccc(OC)c(OC)c2OC)c1	-	-	-	-	-
CCOc1cc(C(=O)NCc2nc(-c3cccc(C)c3)no2)cc(OCC)c1OCC	-	-31	-	-	-
COc1ccccc1NS(=O)(=O)c1ccc(N/N=C(\C)C(C)C)c([N+](=O)[O-])c1	-	-31.2	-	-	-
CN(Cc1ccco1)c1ncnc2ccc(-c3ccccc3Cl)cc12	-	-39.5!	-	-	-
O=C(NCc1ccncc1)c1ccc(Br)o1	-	-	-	-	-
c1ccc(-c2ccccc2OCCN2CCCC2)cc1	-	-	-	-	-
COc1ccc(C)cc1NC(=O)c1cc2c(s1)-c1ccccc1SC2	-	-32	-	-	-
CCOC(=O)c1c(NC(=O)/C=C/c2ccc(OCC)cc2)sc(C)c1C	-	-80	-	-	-
Cn1cc(S(=O)(=O)N2CCCCCC2)cc1C(=O)NCc1ccc(F)cc1	-	-	-	-	-
CCOC(=O)C1(CCCc2ccccc2)CCN(CCCn2cccn2)CC1	-	-	37	-	-
Cc1ccc(S(=O)(=O)c2cn(CC(=O)Nc3ccc(Cl)cc3)c3ccc(F)cc3c2=O)cc1C	-	-	-	-	-
CC1CCCC(C)N1C(=O)COC(=O)c1nn(C)c(=O)c2ccccc12 (configuration not stated)	-	-	-	-	-

Screens (PubChem)
